Measurements as given in the supplement of paper PMC11865577.
Where a name gives a salt, the structure may show the parent alone.

Each molecule was assayed on hsa-mir-6850 loop (assay: normalised indicator fluorescence (fraction of RNA + indicator signal without compound); higher = less displacement of indicator (weaker competition)). Settings: compound concentration: 5 uM; 30 min; indicator: TO-PRO-1 0.1 uM; RNA concentration: 0.1 uM.
Procedure, shortened: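 Compounds, each at about 5 uM final from 0.25 μL of 1 mM DMSO stock, were tested in 96-well plates for displacement of TO-PRO-1 or TO-PRO-3 from RNA in 20 mM phosphate pH 7.0, 20 mM NaCl, 80 mM KCl. Fluorescence was recorded after 30 min on an Infinite 200 PRO (excitation 485 or 620 nm). Reported values are averages of two independent experiments, calculated as indicator fluorescence minus the buffer-plus-indicator blank, divided by the RNA-plus-indicator signal without compound.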
Work on `CC(=O)Oc1c(C)c(C)c2c(c1C)CCC(C)(CCC[C@H](C)CCC[C@H](C)CCCC(C)C)O2` (stereo not given in full) [Vitamin E Acetate] yielded a normalised indicator fluorescence of 0.957.
Work on `COc1nccnc1NS(=O)(=O)c1ccc(NC(=O)/C=C/c2ccc([N+](=O)[O-])s2)cc1` [Necrosulfonamide] yielded a normalised indicator fluorescence of 0.886.
`CN(NC(=O)CC(=O)NN(C)C(=S)c1ccccc1)C(=S)c1ccccc1` [Elesclomol] showed a normalised indicator fluorescence of 1.02.
With `O=c1ccc2ccc(O)cc2o1` [7-Hydroxycoumarin] the normalised indicator fluorescence was 0.986.
For `O=C(O)/C=C/c1ccc(Cn2ccnc2)cc1` [Ozagrel hydrochloride], the normalised indicator fluorescence was 1.02.
For `Fc1ccc(-c2nc3n(c2-c2ccncc2)CCS3)cc1`, the normalised indicator fluorescence was 0.947.
With `O=[N+]([O-])c1ccc(-c2nc(-c3ccc(F)cc3)c(-c3ccncc3)[nH]2)cc1` the normalised indicator fluorescence was 0.975.
With `OC[C@H]1O[C@@H](Oc2ccc(O)cc2)[C@H](O)[C@@H](O)[C@@H]1O` [Arbutin] the normalised indicator fluorescence was 0.964.
Work on `COc1ccc(O)cc1` [4-Methoxyphenol] yielded a normalised indicator fluorescence of 0.977.
Work on `CCNC(=O)c1noc(-c2cc(C(C)C)c(O)cc2O)c1-c1ccc(CN2CCOCC2)cc1` [Luminespib] yielded a normalised indicator fluorescence of 1.01.
Work on `O=c1cc(-c2ccc(O)cc2)oc2cc(O)cc(O)c12` [Apigenin] yielded a normalised indicator fluorescence of 0.954.
`O=C1O[C@H]([C@@H](O)CO)C(O)=C1O` [L(+)-Ascorbic acid] was tested, and the normalised indicator fluorescence was 1.09.
`O=c1ncn2nc(Sc3ccc(F)cc3F)ccc2c1-c1c(Cl)cccc1Cl` [Neflamapimod] showed a normalised indicator fluorescence of 0.955.
`Cc1cccc(CC(=O)N2CCc3c2ccc(-c2cn(C)c4ncnc(N)c24)c3F)n1` was tested, and the normalised indicator fluorescence was 0.973.
`CC(=O)O[C@H]1C[C@@]2(C)[C@@H](C[C@@H](O)[C@H]3[C@@]4(C)CC[C@@H](O)[C@@H](C)[C@@H]4CC[C@@]32C)/C1=C(\CCC=C(C)C)C(=O)O` [Sodium fusidate] showed a normalised indicator fluorescence of 0.956.
`CC(=O)CCCCn1c(=O)c2c(ncn2C)n(C)c1=O` [Pentoxifylline] showed a normalised indicator fluorescence of 0.943.
Molecule `Cc1c(C)c2c(c(C)c1O)CC[C@@](C)(CCC[C@H](C)CCC[C@H](C)CCCC(C)C)O2` [Vitamin E] has a normalised indicator fluorescence of 0.907.
Work on `O=C(NC(Cc1cc(=O)[nH]c2ccccc12)C(=O)O)c1ccc(Cl)cc1` (stereo not given) [Rebamipide] yielded a normalised indicator fluorescence of 1.19.
Work on `NC(=O)c1ccc(N(C(N)=O)c2c(F)cccc2F)nc1-c1ccc(F)cc1F` yielded a normalised indicator fluorescence of 0.94.
`CC(C)OC(=O)CCC/C=C\C[C@@H]1[C@@H](CC[C@@H](O)CCc2ccccc2)[C@H](O)C[C@@H]1O` [Latanoprost] gave a normalised indicator fluorescence of 1.06.
In the case of `CCCC(C(=O)OCCN(CC)CC)(c1ccccc1)c1ccccc1` [Proadifen hydrochloride], the normalised indicator fluorescence is reported as 0.941.
`COC1=C2C[C@@H](C)C[C@H](OC)[C@H](O)[C@@H](C)/C=C(\C)[C@H](OC(N)=O)[C@@H](OC)/C=C\C=C(/C)C(=O)NC(=CC1=O)C2=O` [Geldanamycin] gave a normalised indicator fluorescence of 1.09.
In the case of `COc1ccc(C(=C2C(=O)Nc3ccccc32)c2ccc(OC)cc2)cc1`, the normalised indicator fluorescence is reported as 0.944.
In the case of `O=C1C[C@@H](c2ccc(O)cc2)Oc2cc(O)cc(O)c21` [Naringenin], the normalised indicator fluorescence is reported as 0.978.
`[I-].[K+]` [Potassium iodide] showed a normalised indicator fluorescence of 1.07.
For `CO[C@H]1/C=C/O[C@@]2(C)Oc3c(C)c(O)c4c(c3C2=O)C2=NC3(CCN(CC(C)C)CC3)NC2=C(NC(=O)/C(C)=C\C=C\[C@H](C)[C@H](O)[C@@H](C)[C@@H](O)[C@@H](C)[C@H](OC(C)=O)[C@@H]1C)C4=O` [Rifabutin], the normalised indicator fluorescence was 0.991.
For `O=C(O)/C=C/c1ccc(Cn2ccnc2)cc1` [Ozagrel], the normalised indicator fluorescence was 0.929.
`CC1(C)OC(=O)C=C[C@]2(C)[C@H]3CC[C@@]4(C)[C@H](c5ccoc5)OC(=O)[C@H]5O[C@]54[C@]3(C)C(=O)C[C@@H]12` [Obacunone] gave a normalised indicator fluorescence of 0.979.
`NNC(=O)c1ccncc1` [Isoniazid] showed a normalised indicator fluorescence of 0.921.
Work on `CC1=NN(c2ccccc2)C(=O)C1` [Edaravone] yielded a normalised indicator fluorescence of 1.05.
`CC(C)(O)[C@@H]1CC[C@](C)([C@H]2[C@@H](O)C[C@@]3(C)[C@@H]4C[C@H](O)[C@H]5C(C)(C)[C@@H](O[C@@H]6OC[C@@H](O)[C@H](O)[C@H]6O[C@@H]6O[C@H](CO)[C@@H](O)[C@H](O)[C@H]6O)CC[C@@]56C[C@@]46CC[C@]23C)O1` [Astragaloside III] showed a normalised indicator fluorescence of 0.952.
In the case of `O=C(Nc1ccc2[nH]nc(-c3ccncc3)c2c1)[C@@H]1CCN(CC(=O)N2CCN(c3ccc(-c4ncccn4)cc3)CC2)C1`, the normalised indicator fluorescence is reported as 0.931.
Work on `O=C(COc1ccc(Cl)cc1)NC1CCC(NC(=O)COc2ccc(Cl)cc2)CC1` (stereo not given) yielded a normalised indicator fluorescence of 0.894.
With `Oc1cc(O)c2c(c1)O[C@H](c1ccc(O)c(O)c1)[C@@H](O)C2` [Cianidanol] the normalised indicator fluorescence was 1.
`C[C@@H]1O[C@@H](O[C@@H]2[C@@H](O)[C@H](OCCc3ccc(O)c(O)c3)O[C@H](CO)[C@H]2OC(=O)/C=C/c2ccc(O)c(O)c2)[C@H](O)[C@H](O)[C@H]1O` [Verbascoside] gave a normalised indicator fluorescence of 1.02.
